Measured values from PMC7862700, “An all-to-all approach to the identification of sequence-specific readers for epigenetic DNA modifications on cytosine”.

Columns and labels:
Experiment in all cases: DAPPL (digital affinity profiling via proximity ligation, sequencing); 10 mM Tris-HCl pH 7.5, 50 mM NaCl, 1 mM DTT, 4% glycerol, room temperature, 30 min; GST-TFs on glutathione beads, 16-mer random dsDNA library, 0.1% formaldehyde crosslink after washing; high values mean tight binding
Conditions in all cases: protein: recombinant; tags: N-terminal GST; dsDNA, one strand shown
GABPA = biological target: T1, GABPA (Homo sapiens, UniProt Q06546 1-454)
T1 sequence: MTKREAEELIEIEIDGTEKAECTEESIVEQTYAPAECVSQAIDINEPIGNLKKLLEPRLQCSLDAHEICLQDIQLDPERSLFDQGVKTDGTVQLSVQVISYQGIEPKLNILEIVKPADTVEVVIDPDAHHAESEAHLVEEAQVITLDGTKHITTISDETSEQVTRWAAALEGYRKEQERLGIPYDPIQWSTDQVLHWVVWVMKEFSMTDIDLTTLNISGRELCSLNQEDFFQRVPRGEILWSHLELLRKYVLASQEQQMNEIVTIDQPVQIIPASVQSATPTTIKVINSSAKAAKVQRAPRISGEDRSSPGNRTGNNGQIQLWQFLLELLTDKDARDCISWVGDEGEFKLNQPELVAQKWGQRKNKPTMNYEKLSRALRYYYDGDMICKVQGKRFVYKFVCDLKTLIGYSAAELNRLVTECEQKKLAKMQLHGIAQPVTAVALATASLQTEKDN
Method in brief: (§1)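 After expression in yeast as GST fusions, human transcription factors were bound to glutathione beads, DNA-barcoded and mixed with a tag-only sample. The pools were incubated with 200 nmole of a 16-mer random double-stranded DNA library in Tris/NaCl/DTT/glycerol buffer (30 min, room temperature), washed and crosslinked with 0.1% formaldehyde. Proximity ligation with BsaI/T4 ligase ran for 1 h at 37 °C, before PCR amplification and sequencing on an Illumina NextSeq500. Binding signal is a hexamer's read frequency for a factor divided by its frequency for the tag-only sample.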

ELF1 = ELF1 (Homo sapiens, UniProt P32519 1-619)
Sequence of ELF1 (P32519 whole entry): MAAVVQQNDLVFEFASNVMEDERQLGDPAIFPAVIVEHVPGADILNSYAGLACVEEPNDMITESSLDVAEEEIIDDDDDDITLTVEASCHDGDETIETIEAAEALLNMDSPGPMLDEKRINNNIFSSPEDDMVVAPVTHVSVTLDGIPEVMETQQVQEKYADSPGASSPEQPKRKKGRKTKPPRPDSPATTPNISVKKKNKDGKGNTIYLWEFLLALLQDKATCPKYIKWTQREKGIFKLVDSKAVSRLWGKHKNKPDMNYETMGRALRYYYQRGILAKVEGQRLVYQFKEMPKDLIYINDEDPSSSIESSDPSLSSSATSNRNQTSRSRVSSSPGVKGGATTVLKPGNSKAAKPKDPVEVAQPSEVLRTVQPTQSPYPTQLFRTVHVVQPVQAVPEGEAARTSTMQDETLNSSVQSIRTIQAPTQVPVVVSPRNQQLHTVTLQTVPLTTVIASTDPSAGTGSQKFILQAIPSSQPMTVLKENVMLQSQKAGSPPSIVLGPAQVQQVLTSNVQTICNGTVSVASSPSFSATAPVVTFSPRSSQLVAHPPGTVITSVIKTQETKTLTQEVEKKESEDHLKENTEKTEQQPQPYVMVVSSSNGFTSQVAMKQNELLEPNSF
Method in brief: as §1

ETV5 = ETV5 (Homo sapiens, UniProt P41161 1-510)
Sequence of ETV5 (P41161 whole entry): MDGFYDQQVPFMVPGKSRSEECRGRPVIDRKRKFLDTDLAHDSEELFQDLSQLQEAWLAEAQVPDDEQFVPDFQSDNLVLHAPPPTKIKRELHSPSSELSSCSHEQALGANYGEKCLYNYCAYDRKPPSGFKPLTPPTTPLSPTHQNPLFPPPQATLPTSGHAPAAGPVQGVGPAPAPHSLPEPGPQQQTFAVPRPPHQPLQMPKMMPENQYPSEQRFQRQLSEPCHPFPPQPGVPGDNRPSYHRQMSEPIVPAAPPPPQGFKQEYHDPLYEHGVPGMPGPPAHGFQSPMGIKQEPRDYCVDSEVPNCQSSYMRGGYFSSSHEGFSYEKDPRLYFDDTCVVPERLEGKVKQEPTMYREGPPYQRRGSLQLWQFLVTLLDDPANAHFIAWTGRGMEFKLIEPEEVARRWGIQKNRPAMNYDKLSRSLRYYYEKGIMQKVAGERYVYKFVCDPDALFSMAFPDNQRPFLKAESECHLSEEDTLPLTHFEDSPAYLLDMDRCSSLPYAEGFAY
Method in brief: as §1

SPIC = biological target: T2, SPIC (Homo sapiens, UniProt Q8N5J4 1-248)
T2 sequence: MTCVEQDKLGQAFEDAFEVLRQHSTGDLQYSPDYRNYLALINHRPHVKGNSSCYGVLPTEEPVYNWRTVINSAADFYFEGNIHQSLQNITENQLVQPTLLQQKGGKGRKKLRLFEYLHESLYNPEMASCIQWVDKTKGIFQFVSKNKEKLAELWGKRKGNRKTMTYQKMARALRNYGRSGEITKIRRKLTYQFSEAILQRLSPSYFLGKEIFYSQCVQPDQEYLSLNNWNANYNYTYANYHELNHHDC
Method in brief: as §1

ELK4 = biological target: T3, ELK4 (Homo sapiens, UniProt P28324-2 1-405)
T3 sequence: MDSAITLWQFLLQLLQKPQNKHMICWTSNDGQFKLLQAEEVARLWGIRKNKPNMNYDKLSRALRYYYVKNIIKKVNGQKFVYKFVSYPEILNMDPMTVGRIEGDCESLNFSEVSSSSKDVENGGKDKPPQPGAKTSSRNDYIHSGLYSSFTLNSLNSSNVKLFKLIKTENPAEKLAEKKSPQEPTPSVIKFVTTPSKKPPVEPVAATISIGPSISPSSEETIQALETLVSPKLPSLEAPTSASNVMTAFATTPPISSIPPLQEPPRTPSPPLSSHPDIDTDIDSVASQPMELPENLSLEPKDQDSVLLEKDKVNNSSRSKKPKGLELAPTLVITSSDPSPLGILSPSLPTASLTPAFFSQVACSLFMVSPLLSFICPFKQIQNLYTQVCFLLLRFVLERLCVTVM
Method in brief: as §1

ETV7 = biological target: T4, ETV7 (Homo sapiens, UniProt Q9Y603 1-341)
T4 sequence: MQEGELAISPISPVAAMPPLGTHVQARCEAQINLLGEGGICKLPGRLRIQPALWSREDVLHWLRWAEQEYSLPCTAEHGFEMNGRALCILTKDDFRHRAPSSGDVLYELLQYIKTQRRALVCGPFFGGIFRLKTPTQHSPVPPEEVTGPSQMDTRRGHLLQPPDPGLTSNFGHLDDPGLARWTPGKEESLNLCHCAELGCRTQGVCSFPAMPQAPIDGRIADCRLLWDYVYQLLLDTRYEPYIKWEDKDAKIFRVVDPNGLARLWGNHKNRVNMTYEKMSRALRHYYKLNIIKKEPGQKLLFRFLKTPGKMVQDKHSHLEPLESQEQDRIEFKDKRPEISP
Method in brief: as §1

ETV3 = biological target: T5, ETV3 (Homo sapiens, UniProt P41162-2 1-143)
T5 sequence: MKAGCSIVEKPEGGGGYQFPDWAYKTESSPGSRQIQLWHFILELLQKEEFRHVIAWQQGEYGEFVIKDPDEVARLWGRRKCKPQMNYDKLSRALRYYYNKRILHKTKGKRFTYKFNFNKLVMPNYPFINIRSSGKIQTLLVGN
Method in brief: as §1

ETV6 = ETV6 (Homo sapiens, UniProt P41212 1-452)
Sequence of ETV6 (P41212 whole entry): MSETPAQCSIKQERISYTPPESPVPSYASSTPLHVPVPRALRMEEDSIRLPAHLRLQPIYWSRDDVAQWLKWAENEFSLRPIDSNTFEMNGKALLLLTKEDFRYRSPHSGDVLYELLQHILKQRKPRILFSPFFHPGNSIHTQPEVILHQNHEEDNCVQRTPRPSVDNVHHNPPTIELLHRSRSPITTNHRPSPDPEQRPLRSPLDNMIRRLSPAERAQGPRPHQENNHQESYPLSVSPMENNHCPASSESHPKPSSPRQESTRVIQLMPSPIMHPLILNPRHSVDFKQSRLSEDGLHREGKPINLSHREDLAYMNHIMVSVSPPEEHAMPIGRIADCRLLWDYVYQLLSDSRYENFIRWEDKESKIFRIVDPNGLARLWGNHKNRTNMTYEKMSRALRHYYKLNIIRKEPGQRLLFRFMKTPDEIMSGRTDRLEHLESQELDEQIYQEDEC
Method in brief: as §1

SPIB = SPIB (Homo sapiens, UniProt Q01892 1-262)
Sequence of SPIB (Q01892 whole entry): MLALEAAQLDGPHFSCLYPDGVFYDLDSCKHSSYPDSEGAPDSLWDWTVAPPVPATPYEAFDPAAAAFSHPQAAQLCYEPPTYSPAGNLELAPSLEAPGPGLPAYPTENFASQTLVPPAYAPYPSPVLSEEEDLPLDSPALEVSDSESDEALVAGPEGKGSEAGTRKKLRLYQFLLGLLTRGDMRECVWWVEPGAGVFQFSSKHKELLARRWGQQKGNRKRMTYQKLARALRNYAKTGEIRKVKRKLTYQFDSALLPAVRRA
Method in brief: as §1

ELK3 = biological target: T6, ELK3 (Homo sapiens, UniProt P41970 1-407)
T6 sequence: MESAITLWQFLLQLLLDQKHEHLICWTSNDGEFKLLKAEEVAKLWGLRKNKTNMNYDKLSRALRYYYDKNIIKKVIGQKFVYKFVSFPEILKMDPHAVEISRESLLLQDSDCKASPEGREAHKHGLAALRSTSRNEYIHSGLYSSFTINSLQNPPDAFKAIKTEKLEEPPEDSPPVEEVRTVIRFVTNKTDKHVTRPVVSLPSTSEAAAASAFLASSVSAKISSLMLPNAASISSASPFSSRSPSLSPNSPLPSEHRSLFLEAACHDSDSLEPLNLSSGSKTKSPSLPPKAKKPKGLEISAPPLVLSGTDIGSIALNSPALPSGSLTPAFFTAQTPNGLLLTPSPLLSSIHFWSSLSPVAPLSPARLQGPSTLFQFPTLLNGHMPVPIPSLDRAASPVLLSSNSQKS
Method in brief: as §1

ETV1 = ETV1 (Homo sapiens, UniProt P50549 1-477)
Sequence of ETV1 (P50549 whole entry): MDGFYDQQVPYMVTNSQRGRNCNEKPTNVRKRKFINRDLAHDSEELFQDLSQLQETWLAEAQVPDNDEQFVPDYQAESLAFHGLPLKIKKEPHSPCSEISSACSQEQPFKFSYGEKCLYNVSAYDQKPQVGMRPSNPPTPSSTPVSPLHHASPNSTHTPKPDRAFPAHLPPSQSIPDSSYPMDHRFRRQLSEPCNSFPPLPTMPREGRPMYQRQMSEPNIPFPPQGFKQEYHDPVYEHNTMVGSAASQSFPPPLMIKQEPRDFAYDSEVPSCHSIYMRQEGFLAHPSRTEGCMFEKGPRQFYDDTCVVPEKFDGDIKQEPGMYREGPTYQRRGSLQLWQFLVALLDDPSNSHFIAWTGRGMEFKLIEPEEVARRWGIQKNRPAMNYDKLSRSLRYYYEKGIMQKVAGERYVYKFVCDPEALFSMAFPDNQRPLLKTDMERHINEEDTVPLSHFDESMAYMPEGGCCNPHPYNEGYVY
Method in brief: as §1

ETS2 = biological target: T7, ETS2 (Homo sapiens, UniProt P15036 1-469)
T7 sequence: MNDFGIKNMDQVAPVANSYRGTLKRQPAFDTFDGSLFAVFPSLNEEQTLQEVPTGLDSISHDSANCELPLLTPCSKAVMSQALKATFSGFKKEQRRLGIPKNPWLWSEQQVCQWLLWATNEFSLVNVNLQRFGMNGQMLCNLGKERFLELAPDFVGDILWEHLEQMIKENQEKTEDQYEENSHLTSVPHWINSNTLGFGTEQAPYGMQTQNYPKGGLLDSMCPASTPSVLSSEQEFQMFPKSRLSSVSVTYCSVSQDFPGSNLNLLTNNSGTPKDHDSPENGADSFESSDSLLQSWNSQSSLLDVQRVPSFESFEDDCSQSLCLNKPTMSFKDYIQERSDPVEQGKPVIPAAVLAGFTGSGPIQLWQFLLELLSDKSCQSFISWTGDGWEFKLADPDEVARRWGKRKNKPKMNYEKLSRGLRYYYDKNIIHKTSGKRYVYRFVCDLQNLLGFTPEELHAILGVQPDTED
Method in brief: as §1

Row | Sequence | binding signal (GABPA) | binding signal (ELF1) | binding signal (ETV5) | binding signal (SPIC) | binding signal (ELK4) | binding signal (ETV7) | binding signal (ETV3) | binding signal (ETV6) | binding signal (SPIB) | binding signal (ELK3) | binding signal (ETV1) | binding signal (ETS2)
1 | CGACGG | 1.09 fold enrichment (6-mer frequency, TF over GST control) | 1.01 fold enrichment (6-mer frequency, TF over GST control) | 1 fold enrichment (6-mer frequency, TF over GST control) | 1.15 fold enrichment (6-mer frequency, TF over GST control) | 1.02 fold enrichment (6-mer frequency, TF over GST control) | 1.13 fold enrichment (6-mer frequency, TF over GST control) | 1.05 fold enrichment (6-mer frequency, TF over GST control) | 1.03 fold enrichment (6-mer frequency, TF over GST control) |  |  |  | 
2 | GGGTAT |  |  | 1.02 fold enrichment (6-mer frequency, TF over GST control) |  | 1.1 fold enrichment (6-mer frequency, TF over GST control) | 1.02 fold enrichment (6-mer frequency, TF over GST control) |  |  | 1.02 fold enrichment (6-mer frequency, TF over GST control) | 1.04 fold enrichment (6-mer frequency, TF over GST control) | 1.01 fold enrichment (6-mer frequency, TF over GST control) | 1.02 fold enrichment (6-mer frequency, TF over GST control)
